# Results taken from paper PMC11574364.
# How the values were obtained:
# Experiment in all cases: protein domain microarray probed with biotinylated miRNA; Domain array: 20 mM Tris-HCl pH 7.4, 200 mM KCl, 0.2 mM EDTA, 0.05% NP40, 2 ug/ul heparin, overnight 4 C. ORF array: PBS pH 7.0 with RNase inhibitor, 100 ng RNA; high values mean tight binding
# Conditions in all cases: ssRNA
# hnRNP-H2 = molecular target: T1, hnRNP-H2 (Homo sapiens, UniProt P55795)
# T1 sequence: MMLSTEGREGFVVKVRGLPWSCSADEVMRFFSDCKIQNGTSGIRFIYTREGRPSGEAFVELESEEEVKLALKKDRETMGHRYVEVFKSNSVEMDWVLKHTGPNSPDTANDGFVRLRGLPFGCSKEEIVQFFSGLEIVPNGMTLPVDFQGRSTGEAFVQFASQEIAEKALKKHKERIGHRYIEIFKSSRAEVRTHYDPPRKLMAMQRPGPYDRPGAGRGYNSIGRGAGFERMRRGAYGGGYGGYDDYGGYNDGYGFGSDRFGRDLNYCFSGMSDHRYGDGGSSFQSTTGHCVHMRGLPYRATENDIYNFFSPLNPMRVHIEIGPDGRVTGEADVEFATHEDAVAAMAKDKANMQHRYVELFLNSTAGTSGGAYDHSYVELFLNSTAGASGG
# MTHFSD = molecular target: T2, MTHFSD (Homo sapiens, UniProt Q2M296)
# T2 sequence: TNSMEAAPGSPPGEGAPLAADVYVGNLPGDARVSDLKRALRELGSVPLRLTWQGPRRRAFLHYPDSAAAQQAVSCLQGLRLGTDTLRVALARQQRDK
# NCBP2L = molecular target: T3, NCBP2L (Homo sapiens, UniProt A6PVI3)
# T3 sequence: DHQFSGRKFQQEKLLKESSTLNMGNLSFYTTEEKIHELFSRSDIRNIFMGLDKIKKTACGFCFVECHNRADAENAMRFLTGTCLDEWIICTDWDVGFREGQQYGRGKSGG
# hnRNP-I(1-2) = hnRNP-I(1-2) (Homo sapiens, UniProt P26599)
# Sequence of hnRNP-I(1-2) (P26599 40-280): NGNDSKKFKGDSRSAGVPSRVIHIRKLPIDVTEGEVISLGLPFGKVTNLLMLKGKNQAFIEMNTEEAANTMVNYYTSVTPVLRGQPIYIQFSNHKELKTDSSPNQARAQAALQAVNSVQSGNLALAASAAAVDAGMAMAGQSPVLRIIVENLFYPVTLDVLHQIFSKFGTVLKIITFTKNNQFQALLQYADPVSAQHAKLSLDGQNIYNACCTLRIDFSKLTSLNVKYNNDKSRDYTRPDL
# CELF6(1-2) = CELF6(1-2) (Homo sapiens, UniProt Q96J87)
# Sequence of CELF6(1-2) (Q96J87 21-233): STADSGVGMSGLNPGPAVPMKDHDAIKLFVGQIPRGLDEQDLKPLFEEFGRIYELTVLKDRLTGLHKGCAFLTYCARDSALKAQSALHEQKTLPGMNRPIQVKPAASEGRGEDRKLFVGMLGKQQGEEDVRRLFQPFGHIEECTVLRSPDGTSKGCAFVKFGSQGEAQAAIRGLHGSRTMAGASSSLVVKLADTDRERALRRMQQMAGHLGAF
# hnRNP-D-like = molecular target: T4, hnRNP-D-like (Homo sapiens, UniProt O14979)
# T4 sequence: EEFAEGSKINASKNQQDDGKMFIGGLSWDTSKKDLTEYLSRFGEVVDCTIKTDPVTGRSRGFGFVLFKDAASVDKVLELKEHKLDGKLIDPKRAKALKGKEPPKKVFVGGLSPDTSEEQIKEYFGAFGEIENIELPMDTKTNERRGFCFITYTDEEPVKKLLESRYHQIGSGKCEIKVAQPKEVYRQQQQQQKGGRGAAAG
# IGF2BP2 = IGF2BP2 (Homo sapiens, UniProt Q9Y6M1)
# Sequence of IGF2BP2 (Q9Y6M1 1-177): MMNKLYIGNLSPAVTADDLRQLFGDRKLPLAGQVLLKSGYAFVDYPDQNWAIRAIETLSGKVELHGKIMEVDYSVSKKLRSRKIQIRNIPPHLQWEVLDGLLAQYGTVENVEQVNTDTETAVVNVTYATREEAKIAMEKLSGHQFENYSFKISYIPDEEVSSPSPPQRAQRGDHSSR
# PABPNL1 = molecular target: T5, PABPNL1 (Homo sapiens, UniProt A6NDY0)
# T5 sequence: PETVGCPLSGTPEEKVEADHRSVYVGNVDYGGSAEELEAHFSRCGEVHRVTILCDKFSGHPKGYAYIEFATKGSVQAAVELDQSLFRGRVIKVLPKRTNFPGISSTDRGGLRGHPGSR
# MYEF2(1-2) = molecular target: T6, MYEF2(1-2) (Homo sapiens, UniProt Q9P2K5)
# T6 sequence: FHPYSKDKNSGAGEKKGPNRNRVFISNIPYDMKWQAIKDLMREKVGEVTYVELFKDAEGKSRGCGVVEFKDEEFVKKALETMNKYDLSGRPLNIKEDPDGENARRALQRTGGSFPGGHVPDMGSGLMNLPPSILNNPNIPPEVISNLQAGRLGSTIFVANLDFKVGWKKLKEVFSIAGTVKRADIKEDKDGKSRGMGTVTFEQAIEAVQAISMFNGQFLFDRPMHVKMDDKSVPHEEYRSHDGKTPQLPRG
# CIRBP = molecular target: T7, CIRBP (Homo sapiens, UniProt Q14011)
# T7 sequence: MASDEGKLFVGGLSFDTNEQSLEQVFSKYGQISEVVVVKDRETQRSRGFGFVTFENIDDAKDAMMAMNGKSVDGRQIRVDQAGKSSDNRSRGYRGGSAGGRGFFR
# ELAVL4 = ELAVL4 (Homo sapiens, UniProt P26378)
# Sequence of ELAVL4 (P26378 30-385): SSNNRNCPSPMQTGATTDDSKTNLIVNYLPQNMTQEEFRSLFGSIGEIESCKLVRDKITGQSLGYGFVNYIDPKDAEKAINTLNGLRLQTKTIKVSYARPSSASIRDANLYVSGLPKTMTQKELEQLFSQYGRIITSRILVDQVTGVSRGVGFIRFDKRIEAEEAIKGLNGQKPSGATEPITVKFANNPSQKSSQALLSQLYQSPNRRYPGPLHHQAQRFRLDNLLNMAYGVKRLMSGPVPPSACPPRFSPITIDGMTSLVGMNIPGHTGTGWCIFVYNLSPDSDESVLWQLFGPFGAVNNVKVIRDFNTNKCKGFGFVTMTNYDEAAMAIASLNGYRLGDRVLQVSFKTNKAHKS
# hnRNP-P2 = hnRNP-P2 (Homo sapiens, UniProt P35637)
# Sequence of hnRNP-P2 (P35637 265-390): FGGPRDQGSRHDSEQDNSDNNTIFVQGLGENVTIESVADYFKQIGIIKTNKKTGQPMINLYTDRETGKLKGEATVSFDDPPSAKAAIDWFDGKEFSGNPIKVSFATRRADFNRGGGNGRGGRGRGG
# LARP7(1) = molecular target: T8, LARP7(1) (Homo sapiens, UniProt Q4G0J3)
# T8 sequence: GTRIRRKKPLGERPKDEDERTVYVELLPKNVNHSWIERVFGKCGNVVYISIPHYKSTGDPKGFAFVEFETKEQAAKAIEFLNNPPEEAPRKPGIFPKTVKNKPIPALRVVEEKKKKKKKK
# CELF5(1-2) = CELF5(1-2) (Homo sapiens, UniProt Q8N6W0)
# Sequence of CELF5(1-2) (Q8N6W0 20-233): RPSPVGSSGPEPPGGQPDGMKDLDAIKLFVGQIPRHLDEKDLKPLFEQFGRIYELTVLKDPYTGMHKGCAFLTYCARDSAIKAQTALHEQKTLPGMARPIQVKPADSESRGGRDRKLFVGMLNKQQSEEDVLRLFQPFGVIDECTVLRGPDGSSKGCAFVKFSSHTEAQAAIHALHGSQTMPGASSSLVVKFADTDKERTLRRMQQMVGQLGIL
# EIF4H = EIF4H (Homo sapiens, UniProt Q15056)
# PABPC1L2A = PABPC1L2A (Homo sapiens, UniProt Q5JQF8)
# Sequence of PABPC1L2A (Q5JQF8 whole entry): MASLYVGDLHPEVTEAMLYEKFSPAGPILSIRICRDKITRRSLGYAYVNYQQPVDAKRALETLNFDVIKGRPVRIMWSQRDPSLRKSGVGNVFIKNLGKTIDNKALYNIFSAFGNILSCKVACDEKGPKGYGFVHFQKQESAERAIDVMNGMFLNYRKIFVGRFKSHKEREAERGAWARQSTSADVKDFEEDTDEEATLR
# NIFK = NIFK (Homo sapiens, UniProt Q9BYG3)
# PABPC5 = PABPC5 (Homo sapiens, UniProt Q96DU9)
# Sequence of PABPC5 (Q96DU9 whole entry): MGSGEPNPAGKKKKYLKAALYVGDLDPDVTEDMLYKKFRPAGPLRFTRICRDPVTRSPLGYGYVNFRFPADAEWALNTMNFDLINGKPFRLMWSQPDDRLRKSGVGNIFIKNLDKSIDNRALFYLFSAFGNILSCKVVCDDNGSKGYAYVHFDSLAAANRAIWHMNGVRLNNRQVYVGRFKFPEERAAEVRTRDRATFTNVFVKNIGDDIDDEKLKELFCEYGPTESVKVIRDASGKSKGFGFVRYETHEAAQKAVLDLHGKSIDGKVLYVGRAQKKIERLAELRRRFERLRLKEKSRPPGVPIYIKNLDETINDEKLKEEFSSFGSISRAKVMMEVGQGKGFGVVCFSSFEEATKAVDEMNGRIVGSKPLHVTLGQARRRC
# IGF2BP3 = IGF2BP3 (Homo sapiens, UniProt O00425)
# Sequence of IGF2BP3 (O00425 1-176): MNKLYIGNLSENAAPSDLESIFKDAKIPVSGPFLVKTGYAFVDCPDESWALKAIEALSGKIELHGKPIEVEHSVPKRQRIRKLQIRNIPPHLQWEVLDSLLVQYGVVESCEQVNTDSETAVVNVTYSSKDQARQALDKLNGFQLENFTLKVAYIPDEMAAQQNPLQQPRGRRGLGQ
# NCBP2 = molecular target: T9, NCBP2 (Homo sapiens, UniProt P52298)
# T9 sequence: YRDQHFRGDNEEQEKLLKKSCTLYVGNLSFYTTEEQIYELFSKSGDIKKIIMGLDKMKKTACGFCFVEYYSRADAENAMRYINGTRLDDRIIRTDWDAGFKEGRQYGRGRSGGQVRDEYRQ
sequence,measurement,setting,value
UAGCUUAUCAGACUGAUGUUGA,binding signal,hnRNP-H2,20 ± 0.509 fluorescence intensity
same,binding signal,MTHFSD,42.6 ± 13.9 fluorescence intensity
same,binding signal,NCBP2L,43.9 ± 1.85 fluorescence intensity
same,binding signal,hnRNP-I(1-2),72.7 ± 35.4 fluorescence intensity
same,binding signal,CELF6(1-2),32.2 ± 4.03 fluorescence intensity
same,binding signal,hnRNP-D-like,40.3 ± 4.07 fluorescence intensity
same,binding signal,IGF2BP2,21.5 ± 2.16 fluorescence intensity
same,binding signal,PABPNL1,322 ± 10.4 fluorescence intensity
same,binding signal,MYEF2(1-2),393 ± 6.4 fluorescence intensity
same,binding signal,CIRBP,801 ± 174 fluorescence intensity
same,binding signal,ELAVL4,825 ± 34.8 fluorescence intensity
UGAGGUAGUAGGUUGUAUAGUU,binding signal,hnRNP-P2,58.1 ± 13.9 fluorescence intensity
same,binding signal,hnRNP-H2,258 ± 16.1 fluorescence intensity
same,binding signal,MTHFSD,133 ± 32.4 fluorescence intensity
same,binding signal,NCBP2L,40.6 ± 4.36 fluorescence intensity
same,binding signal,hnRNP-I(1-2),293 ± 83.2 fluorescence intensity
same,binding signal,LARP7(1),35.35 ± 0.0495 fluorescence intensity
same,binding signal,CELF5(1-2),24.4 ± 2.19 fluorescence intensity
same,binding signal,EIF4H,31.8 ± 3.73 fluorescence intensity
same,binding signal,PABPC1L2A,46.3 ± 9.23 fluorescence intensity
same,binding signal,CELF6(1-2),28.4 ± 3.05 fluorescence intensity
same,binding signal,hnRNP-D-like,288 ± 15.7 fluorescence intensity
same,binding signal,IGF2BP2,28.3 ± 5.47 fluorescence intensity
same,binding signal,NIFK,23 ± 0.658 fluorescence intensity
same,binding signal,PABPNL1,531 ± 16.5 fluorescence intensity
same,binding signal,PABPC5,52 ± 3.7 fluorescence intensity
same,binding signal,MYEF2(1-2),228 ± 4.88 fluorescence intensity
same,binding signal,CIRBP,1010 ± 76.7 fluorescence intensity
same,binding signal,ELAVL4,725 ± 56.5 fluorescence intensity
CAGUGCAAUGAUGAAAGGGCAU,binding signal,hnRNP-P2,40.3 ± 3.56 fluorescence intensity
same,binding signal,hnRNP-H2,944.5 ± 8.38 fluorescence intensity
same,binding signal,MTHFSD,349.3 ± 0.905 fluorescence intensity
same,binding signal,IGF2BP3,20.1 ± 2.45 fluorescence intensity
same,binding signal,NCBP2L,162 ± 7.95 fluorescence intensity
same,binding signal,hnRNP-I(1-2),185 ± 5.4 fluorescence intensity
same,binding signal,LARP7(1),104 ± 10.5 fluorescence intensity
same,binding signal,CELF5(1-2),52.7 ± 5.17 fluorescence intensity
same,binding signal,EIF4H,71.2 ± 5.92 fluorescence intensity
same,binding signal,PABPC1L2A,88.7 ± 6.19 fluorescence intensity
same,binding signal,CELF6(1-2),105 ± 14.1 fluorescence intensity
same,binding signal,hnRNP-D-like,250 ± 14.8 fluorescence intensity
same,binding signal,IGF2BP2,91.7 ± 5.63 fluorescence intensity
same,binding signal,NIFK,38.6 ± 4.43 fluorescence intensity
same,binding signal,PABPNL1,2030 ± 144 fluorescence intensity
same,binding signal,PABPC5,187 ± 8.46 fluorescence intensity
same,binding signal,MYEF2(1-2),826 ± 53.3 fluorescence intensity
same,binding signal,CIRBP,2040 ± 82.9 fluorescence intensity
same,binding signal,ELAVL4,1170 ± 66.8 fluorescence intensity
AGAGGUAGUAGGUUGCAUAGUU,binding signal,hnRNP-P2,131 ± 2.9 fluorescence intensity
same,binding signal,hnRNP-H2,907 ± 16.1 fluorescence intensity
same,binding signal,MTHFSD,716 ± 48.4 fluorescence intensity
same,binding signal,IGF2BP3,46.2 ± 3.19 fluorescence intensity
same,binding signal,NCBP2L,202 ± 9.81 fluorescence intensity
same,binding signal,hnRNP-I(1-2),1010 ± 92.8 fluorescence intensity
same,binding signal,LARP7(1),137 ± 1.39 fluorescence intensity
same,binding signal,CELF5(1-2),56.1 ± 4.7 fluorescence intensity
same,binding signal,EIF4H,115 ± 9.98 fluorescence intensity
same,binding signal,PABPC1L2A,179 ± 20.3 fluorescence intensity
same,binding signal,CELF6(1-2),88.4 ± 8.85 fluorescence intensity
same,binding signal,NCBP2,29.2 ± 11.8 fluorescence intensity
same,binding signal,hnRNP-D-like,601 ± 9.77 fluorescence intensity
same,binding signal,IGF2BP2,130 ± 20.3 fluorescence intensity
same,binding signal,NIFK,81.96 ± 0.608 fluorescence intensity
same,binding signal,PABPNL1,1510 ± 38.3 fluorescence intensity
same,binding signal,PABPC5,351 ± 14.6 fluorescence intensity
same,binding signal,MYEF2(1-2),1130 ± 77.2 fluorescence intensity
same,binding signal,CIRBP,2620 ± 43 fluorescence intensity
same,binding signal,ELAVL4,1830 ± 31 fluorescence intensity
UGAGGUAGUAGGUUGUAUGGUU,binding signal,hnRNP-P2,441 ± 19.8 fluorescence intensity
same,binding signal,hnRNP-H2,663 ± 15.2 fluorescence intensity
same,binding signal,MTHFSD,488 ± 22.1 fluorescence intensity
same,binding signal,IGF2BP3,22.9 ± 3.19 fluorescence intensity
same,binding signal,NCBP2L,180 ± 10.2 fluorescence intensity
same,binding signal,hnRNP-I(1-2),911 ± 32.3 fluorescence intensity
same,binding signal,LARP7(1),153.2 ± 0.424 fluorescence intensity
same,binding signal,CELF5(1-2),48 ± 2.14 fluorescence intensity
same,binding signal,EIF4H,93.9 ± 8.49 fluorescence intensity
same,binding signal,PABPC1L2A,240 ± 13.7 fluorescence intensity
same,binding signal,CELF6(1-2),89.8 ± 3.29 fluorescence intensity
same,binding signal,NCBP2,66.8 ± 8.78 fluorescence intensity
same,binding signal,hnRNP-D-like,741 ± 27.9 fluorescence intensity
same,binding signal,IGF2BP2,49.2 ± 7.44 fluorescence intensity
same,binding signal,NIFK,138 ± 7.4 fluorescence intensity
same,binding signal,PABPNL1,1110 ± 57.4 fluorescence intensity
same,binding signal,PABPC5,291 ± 13.4 fluorescence intensity
same,binding signal,MYEF2(1-2),789 ± 41.9 fluorescence intensity
same,binding signal,CIRBP,1980 ± 32.4 fluorescence intensity
same,binding signal,ELAVL4,1450 ± 42.8 fluorescence intensity
UGAGGUAGUAGGUUGUGUGGUU,binding signal,hnRNP-P2,576 ± 71.1 fluorescence intensity
same,binding signal,hnRNP-H2,727 ± 35.9 fluorescence intensity
same,binding signal,MTHFSD,439 ± 58.4 fluorescence intensity
same,binding signal,IGF2BP3,36.9 ± 7.82 fluorescence intensity
same,binding signal,NCBP2L,239 ± 6.08 fluorescence intensity
same,binding signal,hnRNP-I(1-2),994 ± 33.7 fluorescence intensity
same,binding signal,LARP7(1),234 ± 9.55 fluorescence intensity
same,binding signal,CELF5(1-2),107 ± 9.34 fluorescence intensity
same,binding signal,EIF4H,208 ± 18.3 fluorescence intensity
same,binding signal,PABPC1L2A,312 ± 42.4 fluorescence intensity
same,binding signal,CELF6(1-2),224 ± 12 fluorescence intensity
same,binding signal,NCBP2,68.7 ± 13.2 fluorescence intensity
same,binding signal,hnRNP-D-like,751 ± 46.5 fluorescence intensity
same,binding signal,IGF2BP2,60.9 ± 10.8 fluorescence intensity
same,binding signal,NIFK,207 ± 7.23 fluorescence intensity
same,binding signal,PABPNL1,1609 ± 3.14 fluorescence intensity
same,binding signal,PABPC5,304 ± 27.6 fluorescence intensity
same,binding signal,MYEF2(1-2),1050 ± 50.7 fluorescence intensity
same,binding signal,CIRBP,2020 ± 38.1 fluorescence intensity
same,binding signal,ELAVL4,1510 ± 102 fluorescence intensity
